Columns and labels:
[1] = molecular target: T1, Ephrin type-B receptor 2 (Homo sapiens) (UniProt P29323); conditions: at 1 µM
T1 sequence (whole entry): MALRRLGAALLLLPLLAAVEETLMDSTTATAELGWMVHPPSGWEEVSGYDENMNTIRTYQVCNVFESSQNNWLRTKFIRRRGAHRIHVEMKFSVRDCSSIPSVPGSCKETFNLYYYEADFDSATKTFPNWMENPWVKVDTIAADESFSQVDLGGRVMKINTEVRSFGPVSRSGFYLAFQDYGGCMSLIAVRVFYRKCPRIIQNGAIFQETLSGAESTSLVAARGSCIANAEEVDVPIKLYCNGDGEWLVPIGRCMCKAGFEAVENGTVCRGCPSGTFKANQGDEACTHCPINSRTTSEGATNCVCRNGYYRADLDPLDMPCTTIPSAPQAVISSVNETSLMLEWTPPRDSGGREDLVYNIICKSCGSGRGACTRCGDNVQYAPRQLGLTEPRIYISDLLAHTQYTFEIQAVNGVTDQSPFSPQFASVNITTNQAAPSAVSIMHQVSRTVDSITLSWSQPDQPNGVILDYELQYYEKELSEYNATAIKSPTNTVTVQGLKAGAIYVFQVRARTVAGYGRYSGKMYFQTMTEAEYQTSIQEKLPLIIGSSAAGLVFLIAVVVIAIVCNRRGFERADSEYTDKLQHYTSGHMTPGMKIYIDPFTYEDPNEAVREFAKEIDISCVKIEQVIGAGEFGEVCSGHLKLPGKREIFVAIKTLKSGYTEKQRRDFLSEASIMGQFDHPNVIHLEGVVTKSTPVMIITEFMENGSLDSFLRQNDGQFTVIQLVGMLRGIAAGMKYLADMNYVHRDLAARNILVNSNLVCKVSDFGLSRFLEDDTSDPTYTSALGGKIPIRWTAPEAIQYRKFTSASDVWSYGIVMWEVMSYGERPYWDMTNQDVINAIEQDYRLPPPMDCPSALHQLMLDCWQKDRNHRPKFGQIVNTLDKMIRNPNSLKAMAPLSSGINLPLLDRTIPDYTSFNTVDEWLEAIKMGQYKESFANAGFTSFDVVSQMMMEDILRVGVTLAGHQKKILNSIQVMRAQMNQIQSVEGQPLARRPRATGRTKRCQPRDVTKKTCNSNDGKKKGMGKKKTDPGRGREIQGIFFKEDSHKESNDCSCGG

[2] = molecular target: T2, Ephrin type-B receptor 3 (Homo sapiens) (UniProt P54753); conditions: at 0.1 µM
T2 sequence (whole entry): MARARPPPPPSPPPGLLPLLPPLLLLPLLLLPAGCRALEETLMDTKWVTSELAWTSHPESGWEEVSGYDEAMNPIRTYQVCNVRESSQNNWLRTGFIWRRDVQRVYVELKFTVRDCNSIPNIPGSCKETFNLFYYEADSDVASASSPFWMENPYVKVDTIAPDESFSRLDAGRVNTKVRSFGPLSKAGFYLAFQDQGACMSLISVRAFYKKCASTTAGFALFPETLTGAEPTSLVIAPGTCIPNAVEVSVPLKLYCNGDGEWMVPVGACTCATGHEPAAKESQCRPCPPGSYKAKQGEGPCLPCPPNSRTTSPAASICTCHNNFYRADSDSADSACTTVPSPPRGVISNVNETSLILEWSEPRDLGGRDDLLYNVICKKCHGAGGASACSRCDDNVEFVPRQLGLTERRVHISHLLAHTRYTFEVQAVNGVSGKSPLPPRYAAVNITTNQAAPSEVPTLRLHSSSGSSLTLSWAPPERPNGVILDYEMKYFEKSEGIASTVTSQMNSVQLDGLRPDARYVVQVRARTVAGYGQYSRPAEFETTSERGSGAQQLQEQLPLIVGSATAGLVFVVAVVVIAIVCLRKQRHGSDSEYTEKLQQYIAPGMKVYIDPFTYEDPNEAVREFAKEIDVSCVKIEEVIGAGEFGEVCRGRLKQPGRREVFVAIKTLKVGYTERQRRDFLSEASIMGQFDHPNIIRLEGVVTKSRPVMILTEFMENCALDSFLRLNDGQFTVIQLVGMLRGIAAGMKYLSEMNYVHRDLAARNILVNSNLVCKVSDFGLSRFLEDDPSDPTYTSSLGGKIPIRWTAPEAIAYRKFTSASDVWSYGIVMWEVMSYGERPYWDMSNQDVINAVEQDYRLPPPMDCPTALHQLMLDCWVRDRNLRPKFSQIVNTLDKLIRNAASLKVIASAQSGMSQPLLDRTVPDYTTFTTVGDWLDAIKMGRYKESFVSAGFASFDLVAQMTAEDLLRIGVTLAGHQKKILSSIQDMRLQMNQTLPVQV

[3] = molecular target: T2, Ephrin type-B receptor 3 (Homo sapiens); conditions: at 1 µM
[4] = molecular target: T3, Ephrin type-B receptor 4 (Homo sapiens) (UniProt P54760); conditions: at 0.1 µM
T3 sequence (whole entry): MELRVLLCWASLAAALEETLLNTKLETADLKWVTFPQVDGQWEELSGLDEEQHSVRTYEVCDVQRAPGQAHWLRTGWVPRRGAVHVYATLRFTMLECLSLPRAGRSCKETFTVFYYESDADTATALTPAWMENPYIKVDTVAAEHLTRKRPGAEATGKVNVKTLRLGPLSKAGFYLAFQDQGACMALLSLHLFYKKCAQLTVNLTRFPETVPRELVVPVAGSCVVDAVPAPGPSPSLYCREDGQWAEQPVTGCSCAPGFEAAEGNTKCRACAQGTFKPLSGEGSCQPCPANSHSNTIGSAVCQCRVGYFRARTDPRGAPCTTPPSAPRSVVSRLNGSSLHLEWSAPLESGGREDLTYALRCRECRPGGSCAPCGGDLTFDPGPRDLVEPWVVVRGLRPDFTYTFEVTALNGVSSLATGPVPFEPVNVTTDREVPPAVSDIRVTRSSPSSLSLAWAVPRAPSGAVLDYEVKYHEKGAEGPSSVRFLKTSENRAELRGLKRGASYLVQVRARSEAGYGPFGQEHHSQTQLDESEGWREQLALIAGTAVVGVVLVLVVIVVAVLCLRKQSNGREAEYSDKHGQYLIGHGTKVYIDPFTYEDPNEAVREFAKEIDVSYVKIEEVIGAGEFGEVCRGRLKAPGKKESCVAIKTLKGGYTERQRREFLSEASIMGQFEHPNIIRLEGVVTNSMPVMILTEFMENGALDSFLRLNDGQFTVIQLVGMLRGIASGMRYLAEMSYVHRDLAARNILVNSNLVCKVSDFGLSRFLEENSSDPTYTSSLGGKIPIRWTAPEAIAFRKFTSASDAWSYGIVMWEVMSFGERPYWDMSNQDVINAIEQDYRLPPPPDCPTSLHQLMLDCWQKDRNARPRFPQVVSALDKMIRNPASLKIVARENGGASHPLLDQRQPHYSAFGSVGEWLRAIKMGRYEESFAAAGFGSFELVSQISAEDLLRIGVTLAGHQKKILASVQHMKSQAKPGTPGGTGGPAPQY

[5] = molecular target: T3, Ephrin type-B receptor 4 (Homo sapiens); conditions: at 1 µM
[6] = molecular target: Receptor tyrosine-protein kinase erbB-2 (Homo sapiens) (UniProt P04626); conditions: at 0.1 µM
[7] = molecular target: Receptor tyrosine-protein kinase erbB-2 (Homo sapiens) (UniProt P04626); conditions: at 1 µM
[8] = molecular target: Receptor tyrosine-protein kinase erbB-4 (Homo sapiens) (UniProt Q15303); conditions: at 0.1 µM
[9] = molecular target: Receptor tyrosine-protein kinase erbB-4 (Homo sapiens) (UniProt Q15303); conditions: at 1 µM
[10] = molecular target: Tyrosine-protein kinase Fer (Homo sapiens) (UniProt P16591); conditions: at 0.1 µM
[11] = molecular target: Tyrosine-protein kinase Fer (Homo sapiens) (UniProt P16591); conditions: at 1 µM
[12] = molecular target: Tyrosine-protein kinase Fes/Fps (Homo sapiens) (UniProt P07332); conditions: at 0.1 µM
[13] = molecular target: Tyrosine-protein kinase Fes/Fps (Homo sapiens) (UniProt P07332); conditions: at 1 µM
[14] = molecular target: Fibroblast growth factor receptor 1 (Homo sapiens) (UniProt P11362); conditions: at 0.1 µM
[15] = molecular target: Fibroblast growth factor receptor 1 (Homo sapiens) (UniProt P11362); conditions: at 1 µM
[16] = molecular target: Fibroblast growth factor receptor 2 (Homo sapiens) (UniProt P21802); conditions: at 0.1 µM
[17] = molecular target: Fibroblast growth factor receptor 2 (Homo sapiens) (UniProt P21802); conditions: at 1 µM
[18] = molecular target: Fibroblast growth factor receptor 3 (Homo sapiens) (UniProt P22607); conditions: at 0.1 µM
[19] = molecular target: Fibroblast growth factor receptor 3 (Homo sapiens) (UniProt P22607); conditions: at 1 µM
[20] = molecular target: Fibroblast growth factor receptor 4 (Homo sapiens) (UniProt P22455); conditions: at 0.1 µM;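 note: values are mean percent inhibition of FGFR4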
Sequence of Fibroblast growth factor receptor 4 (Homo sapiens) (P22455 22-802 limits assumed): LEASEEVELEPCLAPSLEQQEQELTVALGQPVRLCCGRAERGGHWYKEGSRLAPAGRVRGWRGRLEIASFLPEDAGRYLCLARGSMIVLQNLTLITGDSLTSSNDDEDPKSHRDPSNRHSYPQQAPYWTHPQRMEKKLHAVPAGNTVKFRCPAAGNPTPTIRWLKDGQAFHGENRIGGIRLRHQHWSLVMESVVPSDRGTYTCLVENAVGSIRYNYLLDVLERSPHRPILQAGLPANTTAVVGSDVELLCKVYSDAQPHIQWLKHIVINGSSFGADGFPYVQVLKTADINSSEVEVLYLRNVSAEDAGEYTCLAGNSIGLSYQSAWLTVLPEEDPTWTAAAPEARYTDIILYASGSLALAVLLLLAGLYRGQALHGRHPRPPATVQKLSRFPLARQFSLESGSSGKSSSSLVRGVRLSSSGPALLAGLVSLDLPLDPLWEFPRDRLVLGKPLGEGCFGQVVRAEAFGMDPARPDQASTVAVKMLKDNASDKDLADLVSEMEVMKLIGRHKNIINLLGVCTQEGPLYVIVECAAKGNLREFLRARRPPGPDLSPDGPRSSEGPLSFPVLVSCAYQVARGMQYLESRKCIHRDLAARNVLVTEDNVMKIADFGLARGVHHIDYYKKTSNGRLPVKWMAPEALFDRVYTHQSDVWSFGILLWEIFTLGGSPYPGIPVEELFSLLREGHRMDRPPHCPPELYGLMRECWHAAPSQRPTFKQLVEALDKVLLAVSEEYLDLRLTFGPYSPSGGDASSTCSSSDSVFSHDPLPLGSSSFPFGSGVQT

Sequence of Tyrosine-protein kinase Fer (Homo sapiens) (P16591 whole entry, looked up): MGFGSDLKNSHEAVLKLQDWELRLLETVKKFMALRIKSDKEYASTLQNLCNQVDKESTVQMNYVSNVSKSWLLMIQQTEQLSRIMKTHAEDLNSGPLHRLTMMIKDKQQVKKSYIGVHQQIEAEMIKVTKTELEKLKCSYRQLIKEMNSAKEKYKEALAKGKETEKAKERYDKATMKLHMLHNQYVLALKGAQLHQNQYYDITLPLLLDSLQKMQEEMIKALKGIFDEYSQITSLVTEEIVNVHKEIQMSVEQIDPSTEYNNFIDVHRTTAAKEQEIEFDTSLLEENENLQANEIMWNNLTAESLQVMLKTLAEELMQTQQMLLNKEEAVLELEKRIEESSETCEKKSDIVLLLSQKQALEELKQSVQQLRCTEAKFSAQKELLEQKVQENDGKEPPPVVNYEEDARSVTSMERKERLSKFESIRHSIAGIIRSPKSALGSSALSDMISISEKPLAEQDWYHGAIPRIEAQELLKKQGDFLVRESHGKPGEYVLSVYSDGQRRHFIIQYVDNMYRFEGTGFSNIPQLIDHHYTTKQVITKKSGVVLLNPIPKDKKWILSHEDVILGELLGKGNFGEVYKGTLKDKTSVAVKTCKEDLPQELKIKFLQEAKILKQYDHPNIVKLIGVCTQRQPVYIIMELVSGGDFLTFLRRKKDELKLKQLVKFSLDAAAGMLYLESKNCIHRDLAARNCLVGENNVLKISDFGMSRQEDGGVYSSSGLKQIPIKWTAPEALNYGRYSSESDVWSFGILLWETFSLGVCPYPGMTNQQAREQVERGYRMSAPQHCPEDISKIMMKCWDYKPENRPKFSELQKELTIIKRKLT
Sequence of Fibroblast growth factor receptor 1 (Homo sapiens) (P11362 22-822 limits assumed): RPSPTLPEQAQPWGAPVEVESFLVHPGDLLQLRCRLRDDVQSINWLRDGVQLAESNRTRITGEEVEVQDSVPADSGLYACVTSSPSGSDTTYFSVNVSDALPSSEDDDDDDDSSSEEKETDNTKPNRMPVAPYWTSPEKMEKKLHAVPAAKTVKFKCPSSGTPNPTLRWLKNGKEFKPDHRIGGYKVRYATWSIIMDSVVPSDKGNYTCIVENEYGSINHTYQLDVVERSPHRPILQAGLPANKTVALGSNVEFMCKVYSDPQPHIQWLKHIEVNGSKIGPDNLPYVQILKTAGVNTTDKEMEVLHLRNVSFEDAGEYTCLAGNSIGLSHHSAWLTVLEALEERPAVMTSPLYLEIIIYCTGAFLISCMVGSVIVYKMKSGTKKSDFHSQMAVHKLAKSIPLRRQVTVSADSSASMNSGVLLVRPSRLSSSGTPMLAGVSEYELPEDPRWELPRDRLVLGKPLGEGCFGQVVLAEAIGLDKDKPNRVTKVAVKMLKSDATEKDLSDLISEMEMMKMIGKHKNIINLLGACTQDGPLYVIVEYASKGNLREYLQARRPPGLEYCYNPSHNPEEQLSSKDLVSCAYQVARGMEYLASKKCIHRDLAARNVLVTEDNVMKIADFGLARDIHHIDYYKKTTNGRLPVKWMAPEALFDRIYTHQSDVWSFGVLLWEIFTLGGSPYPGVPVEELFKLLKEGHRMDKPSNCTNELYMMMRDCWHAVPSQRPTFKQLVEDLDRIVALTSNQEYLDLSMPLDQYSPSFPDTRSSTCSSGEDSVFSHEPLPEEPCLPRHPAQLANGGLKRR
Sequence of Fibroblast growth factor receptor 2 (Homo sapiens) (P21802 22-821 limits assumed): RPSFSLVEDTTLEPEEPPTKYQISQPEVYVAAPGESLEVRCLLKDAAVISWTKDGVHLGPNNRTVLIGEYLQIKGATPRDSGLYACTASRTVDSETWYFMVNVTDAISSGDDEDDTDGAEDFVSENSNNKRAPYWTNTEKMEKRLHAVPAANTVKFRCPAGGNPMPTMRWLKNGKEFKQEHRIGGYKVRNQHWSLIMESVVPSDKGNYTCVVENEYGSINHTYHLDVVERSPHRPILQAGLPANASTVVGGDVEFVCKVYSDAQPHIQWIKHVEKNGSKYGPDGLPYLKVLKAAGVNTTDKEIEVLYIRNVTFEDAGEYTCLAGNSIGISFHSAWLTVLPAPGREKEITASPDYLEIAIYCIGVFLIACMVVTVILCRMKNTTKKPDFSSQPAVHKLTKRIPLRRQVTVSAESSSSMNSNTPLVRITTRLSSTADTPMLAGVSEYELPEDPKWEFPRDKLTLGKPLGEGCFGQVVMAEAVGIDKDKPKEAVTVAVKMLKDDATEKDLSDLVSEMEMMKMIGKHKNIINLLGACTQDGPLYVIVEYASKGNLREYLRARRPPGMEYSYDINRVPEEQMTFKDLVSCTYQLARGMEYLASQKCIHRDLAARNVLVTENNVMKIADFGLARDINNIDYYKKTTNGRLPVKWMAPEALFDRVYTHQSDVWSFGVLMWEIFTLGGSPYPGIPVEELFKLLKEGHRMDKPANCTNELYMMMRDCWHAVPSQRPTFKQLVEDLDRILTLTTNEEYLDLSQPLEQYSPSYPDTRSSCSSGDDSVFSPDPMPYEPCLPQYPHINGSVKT
Sequence of Tyrosine-protein kinase Fes/Fps (Homo sapiens) (P07332 whole entry): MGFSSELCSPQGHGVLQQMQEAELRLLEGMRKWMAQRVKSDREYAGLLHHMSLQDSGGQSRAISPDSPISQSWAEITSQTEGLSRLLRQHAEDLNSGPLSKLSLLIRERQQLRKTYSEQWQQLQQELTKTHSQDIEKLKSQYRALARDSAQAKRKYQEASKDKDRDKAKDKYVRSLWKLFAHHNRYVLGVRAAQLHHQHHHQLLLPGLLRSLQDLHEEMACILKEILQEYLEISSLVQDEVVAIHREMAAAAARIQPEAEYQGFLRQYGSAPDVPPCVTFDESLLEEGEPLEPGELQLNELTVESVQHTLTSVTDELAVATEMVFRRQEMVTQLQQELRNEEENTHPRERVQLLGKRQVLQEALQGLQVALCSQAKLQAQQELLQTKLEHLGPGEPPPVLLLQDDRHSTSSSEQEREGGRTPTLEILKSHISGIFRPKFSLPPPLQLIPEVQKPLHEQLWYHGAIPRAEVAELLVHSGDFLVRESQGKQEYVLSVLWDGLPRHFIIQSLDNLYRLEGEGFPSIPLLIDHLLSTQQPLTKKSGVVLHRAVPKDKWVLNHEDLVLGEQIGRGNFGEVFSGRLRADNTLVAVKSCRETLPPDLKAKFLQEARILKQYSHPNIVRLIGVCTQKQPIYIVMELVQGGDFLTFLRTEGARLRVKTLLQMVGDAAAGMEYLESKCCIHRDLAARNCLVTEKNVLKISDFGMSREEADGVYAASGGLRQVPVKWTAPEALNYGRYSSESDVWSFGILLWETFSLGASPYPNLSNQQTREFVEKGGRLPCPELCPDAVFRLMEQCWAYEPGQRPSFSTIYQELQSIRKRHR
Sequence of Fibroblast growth factor receptor 3 (Homo sapiens) (P22607 23-806 limits assumed): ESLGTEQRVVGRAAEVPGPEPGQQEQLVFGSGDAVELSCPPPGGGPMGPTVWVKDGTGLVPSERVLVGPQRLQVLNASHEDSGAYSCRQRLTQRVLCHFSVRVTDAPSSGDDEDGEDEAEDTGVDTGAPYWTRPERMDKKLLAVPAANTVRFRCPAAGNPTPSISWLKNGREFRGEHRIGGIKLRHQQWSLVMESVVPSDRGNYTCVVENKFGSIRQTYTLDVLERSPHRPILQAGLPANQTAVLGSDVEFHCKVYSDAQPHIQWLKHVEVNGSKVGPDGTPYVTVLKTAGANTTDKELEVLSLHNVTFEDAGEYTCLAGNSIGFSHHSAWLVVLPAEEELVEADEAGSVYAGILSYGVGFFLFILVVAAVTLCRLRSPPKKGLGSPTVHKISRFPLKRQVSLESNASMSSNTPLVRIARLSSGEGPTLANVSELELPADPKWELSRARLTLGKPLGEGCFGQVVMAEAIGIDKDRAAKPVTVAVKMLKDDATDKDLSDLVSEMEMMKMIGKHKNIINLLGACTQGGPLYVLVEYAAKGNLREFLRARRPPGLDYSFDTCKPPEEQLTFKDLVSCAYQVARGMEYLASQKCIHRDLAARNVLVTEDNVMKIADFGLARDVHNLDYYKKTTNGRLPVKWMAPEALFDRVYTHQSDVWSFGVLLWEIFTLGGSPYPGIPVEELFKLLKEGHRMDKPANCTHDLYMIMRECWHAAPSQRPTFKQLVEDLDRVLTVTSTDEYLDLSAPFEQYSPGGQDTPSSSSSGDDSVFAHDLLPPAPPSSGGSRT

SMILES | inhibition [1] [%] | inhibition [2] [%] | inhibition [3] [%] | inhibition [4] [%] | inhibition [5] [%] | inhibition [6] [%] | inhibition [7] [%] | inhibition [8] [%] | inhibition [9] [%] | inhibition [10] [%] | inhibition [11] [%] | inhibition [12] [%] | inhibition [13] [%] | inhibition [14] [%] | inhibition [15] [%] | inhibition [16] [%] | inhibition [17] [%] | inhibition [18] [%] | inhibition [19] [%] | inhibition [20] [%]
COc1ccc(-c2ccncc2)cc1C(N)=O | 8.22 | 3.97 | 3.63 | 1 | 2.03 | 1.06 | 2.95 | 6.21 | 12.3 | 4.03 | 3.22 | 2.97 | 3.83 | 4.37 | 8.58 | 7.42 | 8.69 | 7.66 | 7.43 | 2.74
COc1cc2ncn(-c3cc(OCc4ccccc4Cl)c(C(N)=O)s3)c2cc1OC | 7.08 | 2.15 | 1.6 | 0.55 | 3.38 | -1 | 2.47 | -1.93 | 9.17 | 2.47 | 8.52 | -0.24 | 0.38 | 3.46 | 8.43 |  | 13.2 | 4.37 | 13.2 | -5.86
COc1ccc(-c2coc3ncnc(N)c23)cc1 | 7.88 | 6.18 | 5.65 | 2.3 | 3.43 | 0.31 | -4.24 | 9.06 | 15.5 | 6.86 | 2.33 | 4.28 | 5.04 | 3.15 | 9.2 | 3.85 | 10.1 | 6.98 | 6.72 | -5.79
CS(=O)(=O)Nc1ccc(N/C=C2\C(=O)Nc3ccccc32)cc1 | 0.55 | -5.53 | -3.88 | 0.19 | -0.64 | -3.57 | -1.76 |  | -9.44 | 1.8 | 5.06 | -2.08 | -1.95 | -1.9 | 5.82 | 1.04 | 27.1 | 1.57 | 25.5 | 2.33
CCn1c(-c2nonc2N)nc2c(C#CC(C)(C)O)nc(CN3CCCC3)cc21 | -4.07 | 2.42 | -2.06 | 1.15 | 0.96 | -1.45 | -6.25 | 3.95 | -0.29 | -1.64 | 0.06 | -1.26 | -0.58 | -3.25 | -2.63 | -0.04 | 0.42 | -2.14 | -0.76 | -0.75
O=C1Nc2ccc(C(=O)c3ccco3)cc2C1=Cc1cc(Cl)c(O)c(Cl)c1 | 15 | 4.56 | 5.53 | 3.11 | 2.52 | 0.77 | 4.54 | 12.2 | 15.8 | 2.31 | 11.5 | 1.95 | 2.89 | 3.35 | 8.23 | 6.09 | 25.8 | 9.26 | 19.1 | 2.69
CCCN1CCC(Oc2cc(Nc3nc(Nc4cccc(F)c4C(N)=O)c4cc[nH]c4n3)c(OC)cc2Cl)CC1 | 13.7 | 1.47 | -1.18 | -0.64 | 0.69 | 0.9 | 1.3 | 0.71 | 0.3 | 3.76 | 16 | 0.64 | 8.02 | 0.06 | 3.54 | -2.81 | 3.3 | 0.52 | 0.96 | 0.71
